According to PubChem BioAssay (Tox21):
Inconclusive results are not listed. The source made the active and inactive calls. Unless noted, the call rests on the fitted dose curve; in most records, active means well fitted curve in the direction sought with a large enough effect in the repeat runs; inconclusive means weak or mixed curves; inactive means no such curve, though single readings can be large; an effect the other way counts as inactive or inconclusive.

Experiments:
[1] = qHTS assay for small molecule agonists of the p53 signaling pathway (AID 651631; calls by dose curve; further: nearly all actives have a fitted effect of over 15% in size)
In short: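 Readout was fluorescence from the LiveBLAzer FRET substrate, applied for 2 h at room temperature after 16 h compound exposure at 37 °C. Cells were the p53RE-bla HCT-116 line, with beta-lactamase driven by p53 response elements.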

[2] = qHTS assay for small molecules that induce genotoxicity in human embryonic kidney cells expressing luciferase-tagged ATAD5 (AID 651632); further: nearly all actives have a fitted effect of over 15% in size
In short: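 Cells were seeded at 2,000 per well, dosed with compound, and incubated 16 hr at 37C in 5% CO2. Luciferase activity was then quantified after a 30 min room-temperature incubation with Amplite.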

[3] = qHTS assay for small molecule agonists of the p53 signaling pathway - cell viability (AID 651633; calls by dose curve; further: series mostly up to about 83 µM; nearly all actives have a fitted effect of over 30% in size)
In short: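 Viability counter-read: CellTiter-Glo luminescence (30 min, room temperature) in the same p53RE-bla plates. These plates had been exposed to compounds for 16 h at 37 C.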

[4] = qHTS assay for small molecules that induce genotoxicity in human embryonic kidney cells expressing luciferase-tagged ATAD5 - cell viability (AID 651634; calls by dose curve; further: nearly all actives have a fitted effect of over 25% in size)
In short: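 Cells (HEK293T, luciferase-tagged ATAD5) are seeded at 2,000 per well, dosed with compound or DMSO vehicle, and incubated 15.5 hr at 37C and 5% CO2. CellTiter-Fluor is added for 30 min before fluorescence is measured.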

[5] = qHTS assay for small molecule disruptors of the mitochondrial membrane potential - cell viability (AID 720634; calls by dose curve;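 further: human HepG2 liver cancer cells; series mostly up to about 83 µM; nearly all actives have a fitted effect of over 20% in size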)
In short: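 Cytotoxicity was measured by ATP quantitation in HepG2 wells that had first been treated with compound for 1 hr and stained with m-MPI dye; CellTiter-Glo incubation was 30 min at room temperature.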

[6] = qHTS assay for small molecule disruptors of the mitochondrial membrane potential (AID 720635)
In short: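 Mitochondrial membrane potential tracked with Mito-MPS dye, red aggregates (ex 540/em 590 nm) against green monomers (ex 490/em 535 nm). Compound treatment 1 hr at 37C, dye 30 min in HepG2.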

[7] = qHTS assay to test for compound auto fluorescence at 590 nm (red) in HepG2 cells (AID 720674)
In short: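 We screened compounds on adherent HepG2 cells, incubating them for an hour at 37 C in 5% CO2 before reading emission at 590 nm under 540 nm excitation; values reflect equivalence to Rose Bengal sodium fluorescence.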

[8] = qHTS assay to test for compound auto fluorescence at 535 nm (green) in HepG2 cells (AID 720675)
[9] = qHTS assay to test for compound auto fluorescence at 460 nm (blue) in HEK293 cells (AID 720678)
In short: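 After cell attachment (4-5 hr, 37C), compounds were pinned onto HEK293 monolayers in 10% dialyzed FBS medium. The blue channel (405/460 nm) was read following overnight culture. Equivalency was calculated against triamterene.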

[10] = qHTS assay to test for compound auto fluorescence at 590 nm (red) in HEK293 cells (AID 720679)
In short: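 Plates of HEK293 cells (10% dialyzed FBS) are treated with 23 nL compound or DMSO vehicle after a 4-5 hr attachment period, incubated overnight at 37C, and read for red fluorescence at 540/590nm.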

[11] = qHTS assay to test for compound auto fluorescence at 535 nm (green) in HEK293 cells (AID 720680)
[12] = qHTS assay to test for compound auto fluorescence at 460 nm (blue) in HEK293 cell free culture (AID 720681)
In short: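 Blue fluorescence (Ex 405/Em 460 nm, triamterene-equivalent) was read immediately after pin transfer of compound or DMSO into medium (DMEM, 10% FBS) without cells.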

[13] = qHTS assay to test for compound auto fluorescence at 590 nm (red) in HEK293 cell free culture (AID 720683)
In short: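 Red-channel autofluorescence of compounds in culture medium (DMEM, 10% FBS), no cells, measured at 540/590 nm. Rose Bengal sodium is the reference fluorophore for equivalence.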

[14] = qHTS assay to test for compound auto fluorescence at 590 nm (red) in HepG2 cell free culture (AID 720684)
In short: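 No cells present: MEM + 10% FBS only. Compound pinned in, red label read (540/590 nm). Activity = fluorescence equivalent to Rose Bengal sodium.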

[15] = qHTS assay to test for compound auto fluorescence at 460 nm (blue) in HepG2 cell free culture (AID 720685)
In short: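 Cell-free plates of MEM plus 10% FBS received 23 nL compound or DMSO vehicle; blue-channel (405/460 nm) intensity scored against triamterene as reference fluorophore.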

[16] = qHTS assay to test for compound auto fluorescence at 535 nm (green) in HepG2 cell free culture (AID 720686)
[17] = qHTS assay to test for compound auto fluorescence at 460 nm (blue) in HepG2 cells (AID 720687)
In short: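 Blue-channel autofluorescence (Ex/Em 405/460 nm, triamterene-equivalent) was measured after 1 hr compound exposure at 37 C, 5% CO2. Cells were HepG2, plated overnight at 37 C in MEM plus 10% FBS.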

[18] = qHTS assay to test for compound auto fluorescence at 535 nm (green) in HEK293 cell free culture (AID 720682)
In short: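 Compounds were pin-transferred into cell-free DMEM with 10% FBS, and green fluorescence was read at excitation 485 nm and emission 535 nm. Intensities were expressed as fluorescein-equivalent values.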

[19] = target: Glucocorticoid receptor (Homo sapiens) (UniProt P04150); experiment: qHTS assay to identify small molecule agonists of the glucocorticoid receptor (GR) signaling pathway (AID 720691; active means well fitted activation curve with a large enough effect in the signal ratio in the repeat runs, not every such curve was filed as active; the % refers to the signal ratio)
Chain of Glucocorticoid receptor (Homo sapiens) (P04150 whole entry, looked up): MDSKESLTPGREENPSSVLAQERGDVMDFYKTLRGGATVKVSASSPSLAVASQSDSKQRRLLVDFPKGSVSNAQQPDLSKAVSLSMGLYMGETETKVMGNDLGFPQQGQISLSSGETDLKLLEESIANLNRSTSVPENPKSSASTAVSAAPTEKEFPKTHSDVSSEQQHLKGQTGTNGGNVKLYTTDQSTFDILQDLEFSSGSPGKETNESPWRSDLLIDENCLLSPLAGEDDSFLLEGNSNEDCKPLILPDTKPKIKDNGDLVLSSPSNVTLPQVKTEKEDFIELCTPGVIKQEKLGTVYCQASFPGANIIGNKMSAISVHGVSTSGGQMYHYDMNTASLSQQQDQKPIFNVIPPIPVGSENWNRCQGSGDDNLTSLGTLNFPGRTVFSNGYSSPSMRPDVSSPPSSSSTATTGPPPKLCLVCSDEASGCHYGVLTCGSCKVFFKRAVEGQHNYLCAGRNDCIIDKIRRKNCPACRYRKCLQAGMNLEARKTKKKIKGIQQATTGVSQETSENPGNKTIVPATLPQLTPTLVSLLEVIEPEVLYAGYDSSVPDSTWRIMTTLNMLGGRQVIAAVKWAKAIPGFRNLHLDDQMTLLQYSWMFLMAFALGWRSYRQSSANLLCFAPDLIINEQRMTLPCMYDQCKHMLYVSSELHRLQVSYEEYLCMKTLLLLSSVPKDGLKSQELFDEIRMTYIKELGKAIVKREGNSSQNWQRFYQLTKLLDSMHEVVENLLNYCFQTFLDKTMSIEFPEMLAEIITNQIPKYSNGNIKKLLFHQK
In short: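 Steps: seed GR-bla HeLa cells, incubate 4 h at 37 C/5% CO2; pin-transfer DMSO-dissolved compounds; incubate 18 h at 37 C; add LiveBLAzer B/G FRET substrate; after 2 h at room temperature, measure fluorescence.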

[20] = target: Glucocorticoid receptor (Homo sapiens) (UniProt P04150); experiment: qHTS assay to identify small molecule antagonists of the glucocorticoid receptor (GR) signaling pathway (AID 720692; active means well fitted inhibition curve with a large enough effect in the signal ratio in the repeat runs, not every such curve was filed as active; the % refers to the signal ratio)
In short: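 Antagonism was scored as loss of dexamethasone-driven (5 nM final) reporter signal in HeLa cells bearing a glucocorticoid response element–beta-lactamase construct, after 18 h compound exposure at 37 C and 2 h FRET substrate loading.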
On the % scale 0 is the no-effect control and ±100 the full control effect.

CC/C(C)=N\O[Si](C)(O/N=C(\C)CC)O/N=C(\C)CC
inactive: outcome [1] | outcome [2] | outcome [3] | Potency [4] | outcome [5] | Potency [6] | outcome [7] | outcome [8] | outcome [9] | outcome [10] | outcome [11] | outcome [12] | outcome [13] | outcome [14] | outcome [15] | outcome [16] | outcome [17]

C#CCN[C@@H]1CCc2ccccc21
inactive: outcome [1] | outcome [2] | outcome [3] | Potency [4] | outcome [5] | Potency [6] | outcome [7] | outcome [8] | outcome [9] | outcome [10] | outcome [11] | outcome [13] | outcome [14] | outcome [15] | outcome [17]

CCOC(=O)CC1(C)OCC(C)O1 (stereo not drawn)
inactive: outcome [1] | outcome [2] | outcome [3] | Potency [4] | outcome [5] | Potency [6] | outcome [7] | outcome [8] | outcome [9] | outcome [10] | outcome [11] | outcome [12] | outcome [18] | outcome [14] | outcome [15] | outcome [16] | outcome [17]

Cc1c(N)cccc1Cl
inactive: outcome [1] | outcome [2] | outcome [3] | Potency [4] | outcome [5] | Potency [6] | outcome [7] | outcome [8] | outcome [9] | outcome [10] | outcome [11] | outcome [18] | outcome [13] | outcome [14] | outcome [15] | outcome [17] | Potency [19] | outcome [20]

C/C(CC(C)C)=N\O
inactive: outcome [1] | outcome [2] | outcome [3] | Potency [4] | outcome [5] | Potency [6] | outcome [7] | outcome [8] | outcome [9] | outcome [10] | outcome [11] | outcome [12] | outcome [18] | outcome [14] | outcome [15] | outcome [16] | outcome [17]

C=CCCCCCCCCC(=O)OCCCC
inactive: outcome [1] | outcome [2] | outcome [3] | Potency [4] | outcome [5] | Potency [6] | outcome [7] | outcome [8] | outcome [9] | outcome [10] | outcome [11] | outcome [12] | outcome [18] | outcome [13] | outcome [14] | outcome [15] | outcome [17]

NCc1ccc(S(N)(=O)=O)cc1
inactive: outcome [1] | outcome [2] | outcome [3] | Potency [4] | outcome [5] | Potency [6] | fluorescence, relative to Rose Bengal [7] -0.36% [at 18.6 µM] | fluorescence, % of triamterene [9] 0.204% [at 18.6 µM] | fluorescence, % of fluorescent control [10] -0.0605% [at 18.6 µM] | fluorescence, % of fluorescein [11] 0.0433% [at 18.6 µM] | fluorescence, % of fluorescent control [12] 0.104% [at 18.6 µM] | activity change [18] -0.0097% [at 18.6 µM] | fluorescence, % of fluorescent control [13] 0.469% [at 18.6 µM] | fluorescence, % of Rose Bengal [14] 0.496% [at 18.6 µM] | fluorescence, % of fluorescent control [15] 0.0628% [at 18.6 µM] | fluorescence, % of fluorescein control [16] 0.0245% [at 18.6 µM] | fluorescence, % of fluorescent control [17] 0.0103% [at 18.6 µM]

O=C(O)[C@H](O)c1ccccc1
inactive: outcome [1] | outcome [2] | outcome [3] | Potency [4] | outcome [5] | Potency [6] | outcome [7] | outcome [8] | outcome [9] | outcome [10] | outcome [11] | outcome [12] | outcome [18] | outcome [14] | outcome [15] | outcome [16] | outcome [17]

CC(C)=CCC/C(C)=C/COC=O
inactive: outcome [1] | outcome [2] | outcome [3] | Potency [4] | outcome [5] | Potency [6] | outcome [7] | outcome [8] | outcome [9] | outcome [10] | outcome [11] | outcome [18] | outcome [13] | outcome [14] | outcome [15] | outcome [17]

CC1=NN(c2ccc(S(=O)(=O)O)cc2)C(=O)C1
inactive: outcome [1] | outcome [2] | outcome [3] | Potency [4] | outcome [5] | Potency [6] | outcome [7] | outcome [8] | outcome [9] | outcome [10] | outcome [11] | outcome [12] | outcome [13] | outcome [14] | outcome [15] | outcome [16] | outcome [17] | outcome [20]

CC(=O)CCc1ccc(OC(C)=O)cc1
inactive: outcome [1] | outcome [2] | outcome [3] | Potency [4] | outcome [5] | Potency [6] | outcome [7] | outcome [8] | outcome [9] | outcome [10] | outcome [11] | outcome [12] | outcome [18] | outcome [13] | outcome [14] | outcome [15] | outcome [16] | outcome [17] | Potency [19] | outcome [20]

CC1(C)Oc2ccc(C#N)cc2[C@@H](N2CCCC2=O)[C@@H]1O
inactive: outcome [1] | outcome [2] | outcome [3] | Potency [4] | outcome [5] | Potency [6] | outcome [7] | outcome [9] | outcome [10] | outcome [11] | outcome [12] | outcome [18] | outcome [13] | outcome [14] | outcome [15] | outcome [16] | outcome [17] | Potency [19] | outcome [20]

CCCCCCCCCCCCCCCCCC#N
inactive: outcome [1] | outcome [2] | outcome [3] | Potency [4] | outcome [5] | Potency [6] | outcome [7] | outcome [8] | outcome [9] | outcome [10] | outcome [11] | outcome [12] | outcome [18] | outcome [13] | outcome [14] | outcome [15] | outcome [16] | outcome [17]

O=Cc1cc2ccccc2o1
inactive: outcome [1] | outcome [2] | outcome [3] | Potency [4] | outcome [5] | Potency [6] | outcome [7] | outcome [8] | outcome [9] | outcome [10] | outcome [11] | outcome [18] | outcome [13] | outcome [14] | outcome [16] | outcome [17] | Potency [19] | outcome [20]

C=CCSSCCC
inactive: outcome [1] | outcome [2] | outcome [3] | Potency [4] | outcome [5] | Potency [6] | outcome [7] | outcome [8] | outcome [9] | outcome [10] | outcome [11] | outcome [12] | outcome [18] | outcome [13] | outcome [14] | outcome [16] | outcome [17] | Potency [19] | outcome [20]
